Not all results are given here.
aSyn UTR act: Activators via SNCA 5'UTR binding, MLPCN; actives 7.1% (n = 300,000); alpha-synuclein 5'UTR reporter, activators screen; activity score, % (tested at 7.5 µM), hits read low; AID 1814, 2009; in the data active = activity score below about -60%
Starred values were filed as active, the others as inactive.

SMILES	aSyn UTR act
COc1ccc(N=Nc2nc3ccc(Br)cc3n2C)cc1	-113*
Cc1ccc(OCC(=O)Nc2ccc(F)cc2)c([N+](=O)[O-])n1	-167*
Brc1ccc(-c2cn3c(n2)SCC3)cc1	-179*
O=c1[nH]c(Nc2ccc(F)cc2)cc2ccccc12	-75*
Cc1ccc(N/C(N)=N/c2nc(CSc3nnc(C)s3)cc(=O)[nH]2)c(C)c1	83
Brc1ccc(-c2csc(-c3ccncc3)n2)cc1	-195*
Cn1cnc2cc(NC(=O)COc3ccccc3)ccc21	-117*
COc1ccc(CC(=O)O/N=C(\N)c2ccccn2)cc1	-76*
Cn1c(SCc2ccccc2)nnc1-c1cnccn1	-131*
CCOC(=O)c1ccc2nc(NC(C)=O)sc2c1	-126*
CNc1oc(/C=C/c2ccccc2)nc1C#N	-275*
CC(C)CC(=O)Nc1cc2nn(-c3ccccc3)nc2cc1Cl	-135*
O=C(c1cccs1)N1N=C(c2ccc(O)cc2)CC1c1ccccc1 (stereo not drawn)	-72*
Cc1ccc(S(=O)(=O)c2nc(S(C)(=O)=O)sc2N2CCOCC2)cc1	-72*
Nc1ccc(-c2nc3c(Cl)cc(N)cc3[nH]2)cc1	85
CCCC(=O)Nc1nc2c(s1)COc1ccccc1-2	-134*
N#C/C(=C/c1ccncc1)c1nc2ccccc2s1	-89*
Cc1ccc(NC(=O)N2CCc3ccccc3C2)c(C)c1	-76*
Cc1cccn2c(=O)c3cc(C(=O)N4CCCCC4)sc3nc12	-64*
COc1cc(C)ccc1OCc1cc(C(=O)N2CCCCCCC2)no1	-62*
Oc1ccc(N=Nc2n[nH]c(-c3ccc(Cl)cc3)n2)cc1	-109*
CCCCn1cnc2sc(-c3ccccc3)cc2c1=O	-213*
O=C(CNS(=O)(=O)c1cccs1)Nc1ccc2c(c1)OCCO2	-91*
Nc1c(C(=O)Nc2ccc(Cl)cc2)oc2ccccc12	-253*
COc1ccc(/C=C/C(=O)Nc2ccccc2C(=O)N2CCCC2)cc1	-86*
SMILES	aSyn UTR act
Cc1ccc2[nH]c(-c3cccc(F)c3)cc(=O)c2c1	81
COc1ccc(C2=Nn3c(nnc3-c3ccccc3OC)SC2)cc1OC	107
O=C(Nc1ccn(Cc2ccccc2)n1)c1ccc(F)cc1	-120*
CCCNc1ccc(C(=O)OCC)cc1[N+](=O)[O-]	-83*
Cc1cccc(N=Nc2cnc(N)s2)c1	-109*
CC(=O)/C(=N/Nc1ccc(Br)cc1)N1CCCc2ccccc21	61
COc1ccc(NC(=O)/C(C#N)=C\c2ccc(N3CCOCC3)o2)cc1	-95*
CCOC(=O)N/N=C/C=C/c1ccccc1[N+](=O)[O-]	-75*
C/C(=N\Nc1ccc([N+](=O)[O-])cc1)c1ccc2c(c1)OCO2	-119*
O=C(COc1ncnc2cc(Cl)ccc12)c1ccc2c(c1)OCCO2	-92*
COc1ccc(/C=N/NC(=O)c2cc3c(OC)ccc(OC)c3[nH]2)cc1O	68
CC(C)(C)SCCNC(=O)c1ccc(CN2CCc3ccccc3C2)cc1	-63*
CCc1ccc2nc(NC(=O)CSCc3c(C)noc3C)sc2c1	-73*
CCOc1ccc(NC(=O)c2ccc(OC)cc2)cc1	-114*
Cc1cccc(CN2C(=O)N/C(=C/c3ccc(C)s3)C2=O)c1	-88*
COc1ccc(C2=NN3C(C2)c2ccccc2OC3c2cccs2)cc1 (stereo not drawn)	-190*
Cc1nc2ccc(NC(=O)c3cccs3)cc2s1	-132*
CCOc1c(Cl)cc(C(=O)Nc2cccc(C(=O)O)c2)cc1Cl	-80*
O=C(/C=C/c1ccccc1Cl)Nc1ccc(Cl)cn1	-118*
Cc1cc(C)cc(NC(=O)c2cc(C)n(Cc3cccs3)c2C)c1	-117*
COc1ccc(/C=C2\SC(=O)N(CCNC(=O)Cn3cnnn3)C2=O)cc1	-187*
C=CCn1c2ccccc2c(=O)c2cc(C#Cc3ccsc3)ccc21	-211*
NS(=O)(=O)c1ccc(NC(=O)/C=C/c2cccc(Cl)c2)cc1	-81*
CC1CN(C(=O)c2ccccc2)C(=Nc2cccc(S(=O)(=O)N(C)C)c2)S1 (stereo not drawn)	41
CCCCOc1ccc(CSc2nncn2N)cc1	-86*
SMILES	aSyn UTR act
CC(=O)n1c2ccccc2c2nc3ccccc3nc21	-98*
Cc1cccc(N2Cc3ccc(Br)cc3C2)c1	-125*
CCSc1nnc(NC(=O)NC2CCCCC2)s1	-64*
Cc1nc2cc(NC(=O)C3COc4ccccc4O3)ccc2s1 (stereo not drawn)	-141*
O=C(CSc1cccs1)Nc1ccc(Cl)cc1	-116*
COc1ccc(C(=O)/C=C\c2ccc(NC(=O)c3cccs3)cc2)cc1	-129*
O=C(Nc1ccc(-c2noc(COc3ccccc3Cl)n2)cc1)c1ccco1	-140*
Cc1ccc(OCCCCCN2CCOCC2)c(Cl)c1	-74*
Cc1cc2nc(-c3ccc(SCC(=O)NC(C)C)nc3)[nH]c2cc1C	-134*
O=C(NCCC1=CCCCC1)C(=O)c1c[nH]c2ccccc12	-81*
CC(=O)COc1ccc2c(C)c(C)c(=O)oc2c1	-118*
